In PubChem BioAssay AID651650 (Sanford-Burnham Center for Chemical Genomics, 2012) one finds inhibition data, which are given here for 39 compounds.

What is called inhibition is the drop in the measured response relative to a control, in per cent.

For this assay, the target named is Neuropilin-1 (Homo sapiens) (UniProt O14786). The experiment in a line: NRP-1 b1b2 CendR peptide binding inhibitors, dose response, biochemical, FP and AlphaScreen panel (AID 651650). The following applies: NRP-1 b1b2 / RPARPAR peptide binding, FP or AlphaScreen; run 1, at 100 µM (top of the series). (In general: Bead proximity is the source of the signal in Alpha formats.)
Chain of Neuropilin-1 (Homo sapiens) (O14786 whole entry, looked up): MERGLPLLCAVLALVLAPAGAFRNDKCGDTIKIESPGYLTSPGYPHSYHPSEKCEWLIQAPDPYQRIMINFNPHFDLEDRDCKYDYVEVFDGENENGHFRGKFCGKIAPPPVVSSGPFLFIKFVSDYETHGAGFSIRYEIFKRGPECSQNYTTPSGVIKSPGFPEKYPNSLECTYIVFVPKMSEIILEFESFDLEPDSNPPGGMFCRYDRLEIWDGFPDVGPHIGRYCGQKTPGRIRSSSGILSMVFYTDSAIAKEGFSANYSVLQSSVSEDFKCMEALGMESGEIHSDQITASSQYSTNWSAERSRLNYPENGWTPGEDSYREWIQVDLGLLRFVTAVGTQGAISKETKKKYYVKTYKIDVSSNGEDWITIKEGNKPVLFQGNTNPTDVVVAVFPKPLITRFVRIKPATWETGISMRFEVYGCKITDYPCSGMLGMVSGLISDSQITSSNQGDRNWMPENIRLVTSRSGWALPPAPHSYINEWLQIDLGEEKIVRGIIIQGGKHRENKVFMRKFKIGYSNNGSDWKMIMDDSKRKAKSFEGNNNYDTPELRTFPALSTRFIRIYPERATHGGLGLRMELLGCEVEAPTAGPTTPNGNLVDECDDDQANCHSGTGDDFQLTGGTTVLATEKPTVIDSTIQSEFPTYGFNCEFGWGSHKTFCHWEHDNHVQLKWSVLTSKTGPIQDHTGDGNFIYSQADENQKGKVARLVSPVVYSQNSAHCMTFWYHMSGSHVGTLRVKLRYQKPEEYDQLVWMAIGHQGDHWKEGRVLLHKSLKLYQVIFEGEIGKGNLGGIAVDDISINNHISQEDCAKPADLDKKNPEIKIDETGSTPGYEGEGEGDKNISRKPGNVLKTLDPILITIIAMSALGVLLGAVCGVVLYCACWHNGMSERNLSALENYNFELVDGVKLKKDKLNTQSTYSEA
Turning to `O=Cc1ccc(-c2ccccc2C(=O)O)o1`, the inhibition turned out to be 51.8%.

Turning to `COc1cccc(NC(=O)CSc2nc(O)c(C)c(=O)n2-c2ccc(C)cc2)c1`, the inhibition was 84.9%.

With `CC1(C)S[C@@H]2[C@H](NC(=O)COc3ccccc3)C(=O)N2C1C(=O)OCc1ccccc1` (some centres undefined), the inhibition came to 53.2%.

As for `CC(NCCOCCOc1ccccc1)c1ccccc1` (centres undefined), the inhibition came out at 39.6%.

On to `CC(=O)Nc1ccc(NC(=O)C2CC(=O)N=C(N)S2)cc1` (centres undefined), for which the inhibition is 95.5%.

On to `C=C(C)C1CC=C(C)/C(=N\NC(=O)CNc2ccccc2OC)C1` (centres undefined), for which the inhibition is -8.81%.

Take `CC(C)NC(=O)c1c(CSc2ccccc2)noc1C(=O)NCc1ccccc1`: the inhibition was 49%.

Turning to `COc1cc2c(cc1OC)C(Nc1ccc(S(N)(=O)=O)cc1)=NC(C)(C)C2`, the inhibition is 71.9%.

On to `CCOC(=O)C1CCN(Cc2ccc3ccccc3c2)CC1`, for which the inhibition worked out at 52.3%.

Regarding `Cc1ccc(C(=O)Nc2nnc([C@H]3C[C@H](O)[C@@H](CO)O3)s2)cc1`, the inhibition is 25.4%.

Turning to `CCNC(=O)C1(C)CCCN(C(=O)c2nc(C)oc2C)C1` (centres undefined), the inhibition is 20.1%.

Consider `NS(=O)(=O)c1cccnc1Nc1cccc(Cl)c1Cl`, for which the inhibition is 14.4%.

With `C=CCOc1ccc(C2/C(=C(\O)c3c(C)[nH]c(C(=O)OC)c3C)C(=O)C(=O)N2CCN(C)C)cc1` (centres undefined), the inhibition is 3.64%.

In the case of `COc1ccc(/C=N/NC(=O)c2cc(C(C)(C)C)[nH]n2)cc1COc1ccc(F)cc1F`, the inhibition stood at 26%.

Take `CCOC(=O)c1cnc(-c2ccccc2)nc1Oc1ccc(OC)cc1`: the inhibition was determined as 99.5%.

Consider `CN1CCC(=NNC(=O)c2ccco2)CC1`, for which the inhibition is 17.4%.

As for `N#Cc1ccc(COC(=O)c2cnc(Cl)c(Cl)c2)cc1`, the inhibition was determined as 36.5%.

In the case of `COc1cccc(N2[C@@H](CC(C)=O)c3ccc(/C=C/C(C)=O)cc3S2(=O)=O)c1`, the inhibition is 10.9%.

Regarding `O=C(COC(=O)c1ccccn1)c1ccc([N+](=O)[O-])cc1`, the inhibition amounted to 66.4%.

Turning to `CCOC(=O)[C@@H]1[C@H]2COc3ccccc3[C@@H]2N2C(=O)N(c3ccc(Cl)cc3)C(=O)[C@]12C`, the inhibition worked out at 48.8%.

With `C/C(=N\NC(=O)c1cc(O)ccc1O)c1cccc(NC(=O)c2cccc(Cl)c2)c1`, the inhibition came to 27.7%.

Turning to `CCc1ccc(OC(=O)CN2C(=O)c3ccccc3C2=O)cc1`, the inhibition is 76.9%.

On to `CCN(CC)C(=O)C1CCCN(C(=O)Nc2ccc3nsnc3c2)C1` (centres undefined), for which the inhibition turned out to be 21.5%.

In the case of `Cc1nnc(NC(=O)c2ccccc2C(=O)O)s1`, the inhibition was found to be 99.7%.

In the case of `O=C(NCCN1CCOCC1)c1cc(-c2ccc(F)cc2)on1`, the inhibition is 17.9%.

Turning to `CC#CCN(Cc1ccco1)C(=O)C1CCC(=O)N(Cc2ccccc2F)C1` (centres undefined), the inhibition amounted to 24.4%.

Consider `CCOC(=O)c1ccc(N2CCN(C(=O)c3ccccc3)CC2)c(NC(=O)c2ccco2)c1`, for which the inhibition stood at 40.4%.

`NC(=O)C1CCN(c2nc(-c3ccc4occc(=O)c4c3)cs2)CC1`: the inhibition amounted to 53.3%.

Consider `COC(=O)c1ccc(Cn2nnc3c(=O)[nH]c(C4CCCN(S(=O)(=O)c5cccc(Cl)c5)C4)nc32)cc1` (centres undefined), for which the inhibition was 35.3%.

With `CC1(C(=O)NCc2cccc3ccccc23)CCN1Cc1cccc2c1OCO2` (centres undefined), the inhibition worked out at 21%.

Turning to `Fc1cnc(N2CCOCC2)nc1N1CCOCC1`, the inhibition is 49%.

In the case of `CC(Nc1ccc2ccccc2c1)C(=O)N/N=C/c1ccncc1` (centres undefined), the inhibition came out at 45.8%.

With `Nc1ncnc2[nH]c(=S)[nH]c12`, the inhibition was -4.05%.

Turning to `COC(=O)C[C@H]1c2cc(F)ccc2S(=O)(=O)N1C(C)C`, the inhibition was 29.9%.

On to `O=C(O)c1cccc(N2C(=O)c3cc([N+](=O)[O-])cc4cc([N+](=O)[O-])cc(c34)C2=O)c1`, for which the inhibition was determined as 32.7%.

For the compound `O=C(CCCNC(=O)/C(=C\c1ccc(F)cc1)NC(=O)c1ccccc1)OCc1ccccc1`, the inhibition is -33%.

On to `COc1ccc(Cl)cc1NC(=O)C(C)N1CCc2ccccc21` (centres undefined), for which the inhibition is 82.6%.

`O=C(c1cccc(F)c1)N1CCN(c2ccc([N+](=O)[O-])c(N3CCCCC3)c2)CC1`: the inhibition is 33.3%.

As to `Cc1c(CC(=O)O)c(=O)oc2cc(OCc3ccc(F)cc3Cl)ccc12`, the inhibition was -12.1%.
